# Records with an inconclusive call do not appear. Activity calls are given as the source filed them. Calls follow the shape of the dose curve; as a rule, active = well fitted curve in the direction sought with a large enough effect; inconclusive = small, poorly fitted or top-dose-only effect, or another doubt; inactive = no such curve, though single readings can be large; an effect the other way counts as inactive or inconclusive.
# Legend:
# [1] = Quantitative High-Throughput drug screen in 47 multiple myeloma cell lines against the NCATS MIPE library collection: KHM11_PLB cell viability assay (AID 1918962); also: nearly all actives have a fitted effect of over 35% in size
# Outline: (§1)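 Relative luminescence from CellTiter-Glo served as the viability signal, referenced to DMSO-treated (100%) and cell-free medium (0%) controls. Treatment lasted 48 hours at 37C with 500 cells per well.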
# [2] = Quantitative High-Throughput drug screen in 47 multiple myeloma cell lines against the NCATS MIPE library collection: JIM3_ECACC cell viability assay (AID 1918963; also: nearly all actives have a fitted effect of over 35% in size)
# Outline: as §1
# [3] = Quantitative High-Throughput drug screen in 47 multiple myeloma cell lines against the NCATS MIPE library collection: INA6_PLB cell viability assay (AID 1918965; also: nearly all actives have a fitted effect of over 55% in size)
# Outline: as §1
# [4] = Quantitative High-Throughput drug screen in 47 multiple myeloma cell lines against the NCATS MIPE library collection: JJN3_DSMZ cell viability assay (AID 1918966; also: nearly all actives have a fitted effect of over 50% in size)
# Outline: (§2)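 Primary qHTS used for cherry-picking: cells at 500/well, library compounds for 48 h (37C, 5% CO2), luminescent ATP assay.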
# [5] = Quantitative High-Throughput drug screen in 47 multiple myeloma cell lines against the NCATS MIPE library collection: H1112_PLB cell viability assay (AID 1918967; also: nearly all actives have a fitted effect of over 30% in size)
# Outline: as §2
# [6] = Quantitative High-Throughput drug screen in 47 multiple myeloma cell lines against the NCATS MIPE library collection: Karpas25_ECACC cell viability assay (AID 1918968; also: nearly all actives have a fitted effect of over 35% in size)
# Outline: as §2
# [7] = Quantitative High-Throughput drug screen in 47 multiple myeloma cell lines against the NCATS MIPE library collection: KMS27_JCRB cell viability assay (AID 1918970); settings: KMS27 myeloma cells, CellTiter-Glo ATP viability, 48 h; viability (% of DMSO): at 45.8 µM (top of the series); also: nearly all actives have a fitted effect of over 30% in size
# Outline: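 CellTiter-Glo luminescence after 48 h drug exposure at 37 °C; 500 cells/well, 1536-well format, pin-tool compound addition; DMSO = 100%, media-only = 0% viability.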
# [8] = Quantitative High-Throughput drug screen in 47 multiple myeloma cell lines against the NCATS MIPE library collection: KMS12BM_JCRB cell viability assay (AID 1918971); also: nearly all actives have a fitted effect of over 35% in size
# Outline: (§3)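 Approved and investigational drugs from MIPE 4.0 were added by pin tool to 500 cells per well. After 48 hours at 37C, ATP-based CellTiter-Glo luminescence indicated remaining viability.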
# [9] = Quantitative High-Throughput drug screen in 47 multiple myeloma cell lines against the NCATS MIPE library collection: KMS12PE_JCRB cell viability assay (AID 1918972); also: nearly all actives have a fitted effect of over 30% in size
# Outline: as §1
# [10] = Quantitative High-Throughput drug screen in 47 multiple myeloma cell lines against the NCATS MIPE library collection: KMS20_JCRB cell viability assay (AID 1918973); also: nearly all actives have a fitted effect of over 45% in size
# Outline: as §2
# [11] = Quantitative High-Throughput drug screen in 47 multiple myeloma cell lines against the NCATS MIPE library collection: KMS26_JCRB cell viability assay (AID 1918975); also: nearly all actives have a fitted effect of over 45% in size
# Outline: as §3
# [12] = Quantitative High-Throughput drug screen in 47 multiple myeloma cell lines against the NCATS MIPE library collection: MMM1_PLB cell viability assay (AID 1918976); also: nearly all actives have a fitted effect of over 35% in size
# Outline: (§4)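 Readout: median RLU from CellTiter-Glo after 5 min at room temperature. Preceding step was 48 h drug treatment of 500 cells/well at 37 °C, 5% CO2, with DMSO-only and media-only control wells.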
# [13] = Quantitative High-Throughput drug screen in 47 multiple myeloma cell lines against the NCATS MIPE library collection: MOLP8_DSMZ cell viability assay (AID 1918977); also: nearly all actives have a fitted effect of over 45% in size
# Outline: as §4
# [14] = Quantitative High-Throughput drug screen in 47 multiple myeloma cell lines against the NCATS MIPE library collection: NCIH929_DSMZ cell viability assay (AID 1918978); also: nearly all actives have a fitted effect of over 35% in size
# Outline: as §4
# [15] = Quantitative High-Throughput drug screen in 47 multiple myeloma cell lines against the NCATS MIPE library collection: OCIMY1_PLB cell viability assay (AID 1918979); also: nearly all actives have a fitted effect of over 35% in size
# Outline: as §4
# [16] = Quantitative High-Throughput drug screen in 47 multiple myeloma cell lines against the NCATS MIPE library collection: MM1S_ATCC cell viability assay (AID 1918980); also: nearly all actives have a fitted effect of over 45% in size
# Outline: as §4
# [17] = Quantitative High-Throughput drug screen in 47 multiple myeloma cell lines against the NCATS MIPE library collection: MM1R_ATCC cell viability assay (AID 1918981); also: nearly all actives have a fitted effect of over 35% in size
# Outline: as §4
# [18] = Quantitative High-Throughput drug screen in 47 multiple myeloma cell lines against the NCATS MIPE library collection: LP1_DSMZ cell viability assay (AID 1918982); also: nearly all actives have a fitted effect of over 35% in size
# Outline: as §4
# [19] = Quantitative High-Throughput drug screen in 47 multiple myeloma cell lines against the NCATS MIPE library collection: JIM1_ECACC cell viability assay (AID 1918964)
# Outline: as §2
# Potency is read from the fitted curve at half-maximal effect.
SMILES,Potency [1],Potency [2],Potency [3],Potency [4],Potency [5],Potency [6],Potency [7],Potency [8],Potency [9],Potency [10],Potency [11],Potency [12],Potency [13],Potency [14],Potency [15],Potency [16],Potency [17],Potency [18],Potency [19]
CCOC(=O)N1CCN([N+]([O-])=NOc2ccc([N+](=O)[O-])cc2[N+](=O)[O-])CC1,1480 nM (active),2640 nM (active),2960 nM (active),2640 nM (active),1180 nM (active),469 nM (active),4180 nM (active),1480 nM (active),8330 nM (active),1180 nM (active),833 nM (active),3720 nM (active),2350 nM (active),1320 nM (active),7430 nM (active),1870 nM (active),1180 nM (active),2640 nM (active),
COc1cc([C@@H]2c3cc4c(cc3[C@H](O)[C@H]3COC(=O)[C@@H]23)OCO4)cc(OC)c1OC,105 nM (active),118 nM (active),148 nM (active),526 nM (active),526 nM (active),187 nM (active),52.6 nM (active),148 nM (active),118 nM (active),1320 nM (active),372 nM (active),469 nM (active),469 nM (active),590 nM (active),,833 nM (active),526 nM (active),,
C[C@H]1[C@@H](OC(=O)CCC(=O)O)O[C@@H]2O[C@@]3(C)CC[C@@H]4[C@H](C)CC[C@@H]1[C@@]24OO3,3320 nM (active),6620 nM (active),2640 nM (active),1480 nM (active),16600 nM (active),2350 nM (active),,5260 nM (active),1050 nM (active),,14800 nM (active),5900 nM (active),,2640 nM (active),14800 nM (active),18700 nM (active),14800 nM (active),,935 nM (active)
O=C1c2cccc(O)c2C(=O)c2c(O)cc(CO)cc21,inactive,inactive,,,inactive,,inactive,,inactive,inactive,inactive,,,inactive,inactive,inactive,inactive,16600 nM (active),inactive
FC(F)(F)c1ccc(Nc2nc3ccc(Oc4ccnc(-c5ncc(C(F)(F)F)[nH]5)c4)cc3[nH]2)cc1,20900 nM (active),23500 nM (active),18700 nM (active),20900 nM (active),,20900 nM (active),23500 nM (active),18700 nM (active),14800 nM (active),,,,,,,20900 nM (active),,,11800 nM (active)
C[C@H](NC(=O)C(C#N)=Cc1cccc(Br)n1)c1ccccc1,2090 nM (active),2090 nM (active),1870 nM (active),4180 nM (active),2350 nM (active),2090 nM (active),13200 nM (active),4690 nM (active),16600 nM (active),2350 nM (active),2350 nM (active),7430 nM (active),2350 nM (active),,7430 nM (active),8330 nM (active),2090 nM (active),5900 nM (active),
COc1cccc2c1C(=O)c1c(O)c3c(c(O)c1C2=O)C[C@@](O)(C(=O)CO)C[C@@H]3O[C@H]1C[C@H](N)[C@H](OC2CCCCO2)[C@H](C)O1 (stereo partly drawn),2090 nM (active),3720 nM (active),469 nM (active),1870 nM (active),1480 nM (active),1050 nM (active),inactive,2090 nM (active),inactive,1180 nM (active),2960 nM (active),1180 nM (active),1180 nM (active),935 nM (active),14800 nM (active),132 nM (active),296 nM (active),18700 nM (active),
C=CC(=O)N1CCc2ccc(-n3c(=O)ccc4cnc5ccc(-c6cnn(C)c6)cc5c43)cc21,526 nM (active),2960 nM (active),235 nM (active),1050 nM (active),1050 nM (active),590 nM (active),2960 nM (active),4690 nM (active),2960 nM (active),833 nM (active),1320 nM (active),1870 nM (active),590 nM (active),1660 nM (active),1870 nM (active),2640 nM (active),,1480 nM (active),
C=CCNc1c(O)cc2c(O)c1C[C@@H](C)C[C@H](OC)[C@@H](O)[C@@H](C)C=C(C)[C@H](OC(N)=O)[C@@H](OC)C=CC=C(C)C(=O)N2,264 nM (active),590 nM (active),187 nM (active),296 nM (active),1050 nM (active),469 nM (active),148 nM (active),332 nM (active),105 nM (active),372 nM (active),1320 nM (active),8330 nM (active),332 nM (active),418 nM (active),1480 nM (active),1180 nM (active),526 nM (active),1870 nM (active),
NC(=O)Nc1sc(-c2ccc(F)cc2)cc1C(N)=O,833 nM (active),4690 nM (active),332 nM (active),418 nM (active),,418 nM (active),166 nM (active),4180 nM (active),935 nM (active),1660 nM (active),2960 nM (active),3320 nM (active),13200 nM (active),20.9 nM (active),,332 nM (active),4690 nM (active),,74.3 nM (active)
